Bioassay records as filed in PubChem BioAssay.
DAX1 inh-1: DAX1 (NR0B1) inhibitors, primary screen, cell-based, HEK293, Gal4-DAX1, luciferase luminescence | HEK293 Gal4-DAX1 luciferase reporter | inhibition, % at 6.75 µM | 0.99% of 340,000 active;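 active means inhibition above the mean over all tested compounds plus 3 SD, cut at about 4.2% in these data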;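 further: inhibition shows as a rise in luminescence from relieved DAX1 repression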
Target sequence (P51843 207-470 limits assumed): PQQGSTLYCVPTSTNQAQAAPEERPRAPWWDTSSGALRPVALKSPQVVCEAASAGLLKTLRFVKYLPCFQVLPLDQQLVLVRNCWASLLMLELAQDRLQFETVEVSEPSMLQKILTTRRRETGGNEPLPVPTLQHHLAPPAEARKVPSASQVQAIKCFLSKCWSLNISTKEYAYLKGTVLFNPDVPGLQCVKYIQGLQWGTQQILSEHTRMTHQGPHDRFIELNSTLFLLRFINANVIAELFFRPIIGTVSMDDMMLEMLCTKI
hgDAF-12 ag: H. glycines DAF-12 receptor agonists, primary screen, cell-based, luminescence, HEK293, GAL4 fusion, UAS-luciferase. Nuclear hormone receptor DAF-12 (Heterodera glycines), GAL4 fusion. HEK293 GAL4-hgDAF12 UAS-luciferase reporter, agonist luminescence; normalized to butyrate control. activation, % at 6.8 µM. 1.8% of 370,000 active. AID 687014, 2013;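 active means activation above a cutoff set at the mean of all screened compounds plus 3 SD, cut at about 10% in these data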
ssDAF12 agonist: S. stercoralis DAF-12 nuclear receptor activators, primary screen, cell-based, luminescence, HEK293, GRIP1 co-expression, lit1-tk-luc; Nuclear hormone receptor DAF-12 (Strongyloides stercoralis); HEK293 ssDAF-12/GRIP1 lit1-tk-luc reporter; % of 3 µM dafachronic acid response; activation, % at 6.8 µM; 1% of 370,000 active;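 active means activation above the mean over all tested compounds plus 3 SD, cut at about 0.9% in these data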
hcDAF12 agonist: H. contortus DAF-12 nuclear receptor activators, primary screen, cell-based, luminescence, HEK293, lit1-tk-luc reporter; 1.4% of 370,000 active; HEK293 hcDAF-12 lit1-tk-luc reporter; 0% DMSO, 100% Δ7-dafachronic acid; activation, % at 6.8 µM;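 active means activation above the mean of all tested compounds plus 3 SD, cut at about 5.5% in these data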
FXN GAA850 act: FXN promoter activators, primary screen, cell-based, luciferase luminescence, HEK293 lucGAA850; activation, % at 6 µM; 0.56% of 360,000 active; HEK293 lucGAA850 FXN promoter luciferase reporter, 24 h; percent of 10 µM SAHA response;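 active means activation above the average of all compounds screened plus 3 SD, cutoff fixed separately per campaign, cut at about 7.5% in these data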
DAX1 inh-2: DAX1 (NR0B1) inhibitors on StAR promoter, primary screen, cell-based, luminescence, SF-1 (NR5A1), full-length DAX-1; AID 652010, 2013; HEK293T StAR-luciferase reporter, SF-1/DAX-1 repression relief; 1.1% of 370,000 active; inhibition, % at 6.8 µM;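 active means inhibition above the mean over all tested compounds plus 3 SD, cut at about 3.6% in these data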;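 further: higher inhibition means more luminescence from relief of DAX-1 repression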
DAX1 inh confirm: DAX1 (NR0B1) inhibitors relieving SF-1 repression, confirmation, cell-based, luminescence, HEK293T, full-length DAX-1, SF-1 activated StAR promoter; HEK293T StAR-promoter luciferase reporter, SF-1/DAX-1 repression; AID 652134, 2013; shares compounds with DAX1 inh-2; 87% of 2,400 active; inhibition, % at 6.8 µM;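 active means inhibition above the average of every tested compound plus 3 SD, cut at about 3.8% in these data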
SF1 mutant ctr: StAR reporter signal changes without DAX1, counter-screen for DAX1 inhibitor project, cell-based, luminescence, AF-2 mutant SF-1, transactivation; HEK293 StAR-luciferase, SF-1 AF2 mutant; 78% of 2,400 active; shares compounds with DAX1 inh-2; inhibition, % at 6.8 µM;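 active means inhibition above the mean of all tested compounds plus 3 SD, cut at about 3% in these data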
LXRb hcDAF ctr: LXR agonists, Gal4 luciferase reporter, confirmation, counter-screen for hcDAF-12 agonist project, cell-based, luminescence, HEK293, H. contortus campaign; shares compounds with hcDAF12 agonist; 3,400 tested, under 10 active; activation, % at 6.8 µM; HEK293 Gal4-LXR tk-luc reporter, 24 h; normalized: DMSO 0%, positive control 100%;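 active means mean percent activation of the reporter above a cutoff set as the average over tested compounds plus their standard deviation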
Target sequence (P55055 whole entry, looked up, the tested form may be a part): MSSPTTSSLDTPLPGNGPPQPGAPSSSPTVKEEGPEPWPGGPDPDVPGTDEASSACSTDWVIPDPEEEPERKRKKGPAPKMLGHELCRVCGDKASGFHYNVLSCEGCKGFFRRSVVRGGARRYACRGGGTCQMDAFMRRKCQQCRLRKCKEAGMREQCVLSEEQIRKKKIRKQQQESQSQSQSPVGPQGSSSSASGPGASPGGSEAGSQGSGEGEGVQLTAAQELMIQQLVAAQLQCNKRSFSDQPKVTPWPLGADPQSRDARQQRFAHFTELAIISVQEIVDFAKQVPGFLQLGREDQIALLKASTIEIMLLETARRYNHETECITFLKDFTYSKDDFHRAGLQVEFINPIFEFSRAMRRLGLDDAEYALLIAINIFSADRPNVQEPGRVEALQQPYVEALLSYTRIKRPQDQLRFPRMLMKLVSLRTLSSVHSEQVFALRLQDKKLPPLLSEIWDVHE
hcDAF12 conf: H. contortus DAF-12 receptor agonists, confirmation, cell-based, luminescence, HEK293, lit1-tk-luc, triplicate; shares compounds with hcDAF12 agonist; HEK293 hcDAF-12 lit1-tk-luc reporter; % of Δ7-dafachronic acid response; activation, % at 6.8 µM; 61% of 3,400 active; AID 743032, 2013;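 active means mean activation across triplicate tests above the threshold derived from the earlier primary screen, cut at about 5.5% in these data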
hgDAF12 ag: H. glycines DAF-12 receptor agonists, confirmation, cell-based, luminescence, HEK293, GAL4-LBD fusion | AID 743050, 2013 | 80% of 3,300 active | activation, % at 6.8 µM | shares compounds with hgDAF-12 ag | HEK293 GAL4-hgDAF12 luciferase reporter, agonist mode; percent of butyrate response;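 active means mean activation over triplicate wells above the hit cutoff derived from the earlier primary screen, cut at about 11% in these data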
LXRb DAF12 ctr: LXR agonists, Gal4 luciferase reporter, confirmation, counter-screen for hgDAF-12 agonist project, cell-based, luminescence, HEK293, H. glycines campaign; shares compounds with hgDAF-12 ag; 24 h; activation, % at 6.8 µM; 3,300 tested, under 10 active;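 active means mean activation of the triplicate above a set limit carried over from the primary screen, none filed active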
Large screens that a line does not name were inactive (follow-up assays come after a bar, where shown). An excerpt weighted towards active compounds, which were near 4.5% of everything screened.

COc1ccccc1CNC(=O)c1ccc(S(=O)(=O)N(C)c2ccccc2)cc1	none
c1ccc(-c2nc3ccccc3c3nc4ccccc4n23)cc1	none
COCc1[nH]nc2c1C(c1ccccc1)NC2=O (configuration not stated)	none (no result: DAX1 inh-1, FXN GAA850 act)
Cc1ccc2nc(-c3ccc(NC(=O)CSCC(=O)O)cc3)sc2c1	hgDAF-12 ag 24.4, hcDAF12 agonist 7.0, DAX1 inh-2 4.8 | DAX1 inh confirm 15.1 | SF1 mutant ctr 8.8 | LXRb hcDAF ctr inactive | hcDAF12 conf 5.8 | hgDAF12 ag 17.8 | LXRb DAF12 ctr inactive
Cc1ccc2nc(-c3ccc(NC(=S)NC4CC(C)(C)NC(C)(C)C4)cc3)sc2c1	DAX1 inh-1 4.4, hgDAF-12 ag 18.5, DAX1 inh-2 7.5 | DAX1 inh confirm 11.9 | SF1 mutant ctr 10.4 | hgDAF12 ag 17.4 | LXRb DAF12 ctr inactive
Cc1ccc(-c2cn3cccc(C)c3n2)cc1	hgDAF-12 ag 14.8, ssDAF12 agonist 3.8, hcDAF12 agonist 16.3, DAX1 inh-2 9.2 | DAX1 inh confirm 16.7 | SF1 mutant ctr 7.9 | LXRb hcDAF ctr inactive | hcDAF12 conf 16.8 | hgDAF12 ag 21.1 | LXRb DAF12 ctr inactive
COc1ccc(-c2noc(C3CCCN(C(=O)N[C@@H]4C[C@H]4c4ccccc4)C3)n2)cc1 (some centres not stated)	none (no result: DAX1 inh-1, FXN GAA850 act)
CCN=C1NN=C(c2c[nH]c3ccccc23)CS1	hgDAF-12 ag 15.4, ssDAF12 agonist 3.7, hcDAF12 agonist 11.2, DAX1 inh-2 4.9 | DAX1 inh confirm 12.2 | SF1 mutant ctr 5.8 | LXRb hcDAF ctr inactive | hcDAF12 conf 11.9 | hgDAF12 ag 20.0 | LXRb DAF12 ctr inactive
COc1ccc(C(=O)c2c3ccccc3[n+]([O-])n2Cc2ccc(C(N)=O)cc2)cc1	none
Cn1c(SCC2CCCO2)nnc1-c1ccncc1 (configuration not stated)	none
N#Cc1ccc(CN2CCN(C(=O)c3ccc(S(=O)(=O)N4CCCCCC4)cc3)CC2)cc1	none
CCCCN1CN2Cc3cc(F)ccc3C2CS1(=O)=O (configuration not stated)	none (no result: DAX1 inh-1, FXN GAA850 act)
CC1=NN(c2ccccc2)C(=O)C1N=Nc1ccc(N)cc1 (configuration not stated)	none
Brc1ccc(-c2cn3nc4c(nc3n2)CCCC4)cc1	hgDAF-12 ag 14, hcDAF12 agonist 12, DAX1 inh-2 4.9 | DAX1 inh confirm 6.8 | SF1 mutant ctr 3.2 | LXRb hcDAF ctr inactive | hcDAF12 conf 8.2 | hgDAF12 ag 14 | LXRb DAF12 ctr inactive
O=C(CCCc1ccccn1)c1ccccc1	hgDAF-12 ag 18.1, hcDAF12 agonist 7.7, DAX1 inh-2 5.6 | DAX1 inh confirm 10.8 | SF1 mutant ctr 5.8 | LXRb hcDAF ctr inactive | hcDAF12 conf inactive | hgDAF12 ag 11.1 | LXRb DAF12 ctr inactive
Cc1cccc(-n2ccnc2CN2CCN(C3CCCC3)C(CCO)C2)c1 (configuration not stated)	none
CCCC12CN3CCN(CC(C3)/C1=N\NC(=O)Nc1ccccc1)C2	none
Oc1ccccc1-c1cc(-c2ccccc2Cl)[nH]n1	hgDAF-12 ag 25.1, ssDAF12 agonist 4.0, hcDAF12 agonist 19.2, DAX1 inh-2 8.6 | DAX1 inh confirm 18.7 | SF1 mutant ctr 10.5 | LXRb hcDAF ctr inactive | hcDAF12 conf 14.7 | hgDAF12 ag 26.8 | LXRb DAF12 ctr inactive
FC(F)(F)c1ccc(Cl)c(Nc2nnc(-c3ccncc3)s2)c1	none (no result: DAX1 inh-1)
CCOc1ccc(-n2c(SCC(=O)Nc3ccc(S(=O)(=O)Nc4nccs4)cc3)nnc2-c2ccco2)cc1	none (no result: DAX1 inh-1, FXN GAA850 act)
CCc1ccc(NC(=O)c2cc(C)on2)cc1	hgDAF-12 ag 13, hcDAF12 agonist 7.8, DAX1 inh-2 5.8 | DAX1 inh confirm 11 | SF1 mutant ctr 4.9 | LXRb hcDAF ctr inactive | hcDAF12 conf 6.8 | hgDAF12 ag 13 | LXRb DAF12 ctr inactive
N#Cc1cc(F)cc(OCCCN2CCC(C(O)(c3ccccc3)c3ccccc3)CC2)c1	none (no result: DAX1 inh-1, FXN GAA850 act)
COc1ccc(-c2cn3cccc(C)c3n2)cc1F	hgDAF-12 ag 18.2, ssDAF12 agonist 1.0, hcDAF12 agonist 7.9, DAX1 inh-2 5.0 | DAX1 inh confirm 13.6 | SF1 mutant ctr 9.0 | LXRb hcDAF ctr inactive | hcDAF12 conf inactive | hgDAF12 ag 16.4 | LXRb DAF12 ctr inactive
CC(C)CNC(=O)OCc1cn(Cc2ccccc2F)nn1	none (no result: DAX1 inh-1, FXN GAA850 act)
Cc1ccc2c(c1)N(CCCC(=O)NCc1c(F)cccc1F)C(=O)CO2	none (no result: DAX1 inh-1, FXN GAA850 act)
O=C(/C=C/c1ccccc1)Nc1scc(-c2ccccc2)c1C(=O)O	hgDAF-12 ag 15.3, DAX1 inh-2 5.1 | DAX1 inh confirm 8.9 | SF1 mutant ctr 8.6 | hgDAF12 ag 10.7 | LXRb DAF12 ctr inactive
